Data on five compounds can be found in PubChem BioAssay.

A short description of assay [1]: binders of probe aFSTL3 on microarray, primary screen, stem cell growth factor project, biochemical, small-molecule microarray, fluorescence 635/667 (AID 1064).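 Note: measures binding of the biotinylated anti-FSTL3 antibody to printed compounds.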 The following applies: higher = more signal.
Assay [2] can be described thus: binders from COS7 lysate, DM2A8 probe, primary screen, torsin A project, cell lysate, small-molecule microarray, fluorescence 635/667 (AID 1065). The following applies: higher = more signal, COS7 lysate expressing mutant human TOR1A.
Assay [3] is described as follows: binders of probe aFGF2 on microarray, primary screen, stem cell growth factor project, biochemical, small-molecule microarray, fluorescence 635/667 (AID 1067).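 Note: measures binding of biotinylated aFGF2 protein to printed compounds on slides; z-score merges feature fluorescence and signal-to-noise across triplicate slides.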 The following applies: higher = more signal.
A short description of assay [4]: binders of probe aFGF10 on microarray, primary screen, stem cell growth factor project, biochemical, small-molecule microarray, fluorescence 635/667 (AID 1071).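 Note: score merges 667 nm spot intensity and signal to noise from triplicate slides.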 The following applies: higher = more signal.
Assay [5] concerns the target Neurogenic locus notch homolog protein 2 (Homo sapiens) (UniProt Q04721). In words: Notch2 binders on small-molecule microarrays, primary screen, biochemical, small-molecule microarray, 635 nm fluorescence, stem cell growth factors (AID 1073). The following applies: Notch2 binding, higher = more signal.
In assay [6] the target is Pro-neuregulin-1, membrane-bound isoform (Homo sapiens) (UniProt Q02297). In words: NRG1 binders on small-molecule microarrays, primary screen, psychiatric disease protein project, biochemical, small-molecule microarray, fluorescence 635/667 (AID 1075).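 Note: score combines 667 nm spot fluorescence with signal to noise.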 As to conditions: NRG1 binding, 635 nm fluorescence, higher = more signal.
Chain of Pro-neuregulin-1, membrane-bound isoform (Homo sapiens) (Q02297 whole entry, looked up, the tested form may be a part, canonical isoform): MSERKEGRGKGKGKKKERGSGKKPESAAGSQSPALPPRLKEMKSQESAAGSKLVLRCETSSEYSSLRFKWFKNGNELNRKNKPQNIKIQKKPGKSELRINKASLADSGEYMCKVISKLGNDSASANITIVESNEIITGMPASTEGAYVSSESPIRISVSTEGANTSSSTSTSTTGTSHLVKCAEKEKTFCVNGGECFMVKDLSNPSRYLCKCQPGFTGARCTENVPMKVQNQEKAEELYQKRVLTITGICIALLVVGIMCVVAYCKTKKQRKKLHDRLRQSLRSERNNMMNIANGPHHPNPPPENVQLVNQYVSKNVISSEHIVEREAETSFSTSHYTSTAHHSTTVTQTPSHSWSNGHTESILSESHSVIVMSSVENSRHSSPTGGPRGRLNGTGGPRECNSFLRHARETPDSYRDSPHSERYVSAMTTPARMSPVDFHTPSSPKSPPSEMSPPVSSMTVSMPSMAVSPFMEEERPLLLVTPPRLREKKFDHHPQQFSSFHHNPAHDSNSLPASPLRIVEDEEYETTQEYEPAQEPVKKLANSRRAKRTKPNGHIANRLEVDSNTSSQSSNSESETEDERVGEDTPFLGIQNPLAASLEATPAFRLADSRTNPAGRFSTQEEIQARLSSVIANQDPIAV
In assay [7] the test system is Neuregulin-1 EGF-like domain. In words: binders of neuregulin-1 EGF-like domain, primary screen, biochemical, small-molecule microarray, 635 nm fluorescence (AID 1081).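 Note: binding of the protein to compounds printed on small-molecule microarray slides.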 As to conditions: small-molecule microarray binding, higher = more signal.
A short description of assay [8]: FRG1 promoter luciferase signal modulators, primary screen, FRG1 inhibition for FSHD, cell-based, C2C12 myotubes, firefly/Renilla luciferase, luminescence (AID 1084). As to conditions: higher = more signal, called active from +8 up or from −8 down.
Assay [9] is described as follows: binders of probe aFST on microarray, primary screen, stem cell growth factor project, biochemical, small-molecule microarray, fluorescence 635/667 (AID 1086).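 Note: score merges 667 nm fluorescence with signal-to-noise of each printed compound spot.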 The following applies: higher = more signal.
Assay [10] can be described thus: binders of probe aHhip on microarray, primary screen, stem cell growth factor project, biochemical, small-molecule microarray, fluorescence 635/667 (AID 1087).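 Note: score merges spot fluorescence at 667nm with spot signal to noise ratio.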 The following applies: higher = more signal.
Assay [11] concerns PRMT1 (protein arginine N-methyltransferase 1). In words: PRMT1 binders on small-molecule microarrays, primary screen, biochemical, small-molecule microarray, 635 nm fluorescence (AID 1088).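 Note: binding of Prmt1 protein to compounds spotted on small-molecule microarray slides.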 The following applies: small-molecule microarray binding, higher = more signal.
The nature of assay [12]: yeast growth modulation, basal conditions, primary screen, YJM789 clinical isolate, OD600, 24 h (AID 1089).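 Note: growth of clinical yeast isolate S. cerevisiae YJM 789 seeded 1000 cells per well; test concentration not given here.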 The following applies: S. cerevisiae YJM789 growth, higher = more signal, called active from +8 up or from −8 down.
Assay [13] in a line: fission yeast growth modulation, primary screen, strain 972, OD600, 24 h, no modulator (AID 1090).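 Note: basal condition with compound alone and no growth modifier present; test concentration not given here.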 As to conditions: S. pombe 972 growth, higher = more signal, called active from +8 up or from −8 down.
The nature of assay [14]: S. cerevisiae growth modulation with rapamycin, primary screen, strain BY4716, OD600, 96 h (AID 1091). Note: test concentration not given here. The following applies: higher = more signal, called active from +8 up or from −8 down.
The target of assay [15] is Torsin-1A-interacting protein 2 (Homo sapiens) (UniProt Q8NFQ8). Briefly: LULL1 binders on small-molecule microarray, primary screen, cell lysate, human LULL1 lysate, 635/667 nm fluorescence (AID 1092).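 Note: probe is lysate of COS7 cells overexpressing human LULL1; score merges per-feature 667 nm fluorescence with signal-to-noise.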 The following applies: hLULL1 lysate binding, 635 nm fluorescence, higher = more signal.
Chain of Torsin-1A-interacting protein 2 (Homo sapiens) (Q8NFQ8 whole entry, looked up): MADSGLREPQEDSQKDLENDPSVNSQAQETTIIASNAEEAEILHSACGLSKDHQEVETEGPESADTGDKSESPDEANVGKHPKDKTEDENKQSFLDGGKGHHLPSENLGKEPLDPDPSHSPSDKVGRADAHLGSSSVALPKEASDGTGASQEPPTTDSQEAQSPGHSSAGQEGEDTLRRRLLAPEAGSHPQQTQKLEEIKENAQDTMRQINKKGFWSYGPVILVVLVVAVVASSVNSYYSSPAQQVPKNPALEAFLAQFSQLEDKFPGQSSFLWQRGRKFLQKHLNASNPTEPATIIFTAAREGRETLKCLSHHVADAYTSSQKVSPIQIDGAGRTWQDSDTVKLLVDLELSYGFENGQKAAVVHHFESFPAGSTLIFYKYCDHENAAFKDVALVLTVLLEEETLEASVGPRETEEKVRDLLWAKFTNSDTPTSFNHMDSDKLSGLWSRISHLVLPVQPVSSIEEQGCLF
Assay [16] can be described thus: E. coli growth modulation, two-sided OD650, primary screen, E. coli filamentation project, strain DRC41, 24 h (AID 1093).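 Note: MC1000 strain lacking acrAB efflux and sulA so SOS filamentation is blocked; test concentration not given here.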 As to conditions: OD650, 24 h, higher = more signal, called active from +8 up or from −8 down.
Assay [17] is described as follows: small-molecule microarray binders of probe aLefty2, primary screen, biochemical, biotinylated probe, 635/667 nm fluorescence (AID 1094).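 Note: score merges spot fluorescence near 667 nm with spot signal-to-noise ratio.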 As to conditions: higher = more signal.
The subject of assay [18] is Noggin (protein binding on small-molecule microarray). Briefly: Noggin binders on small-molecule microarray, primary screen, biochemical, 635/667 nm fluorescence (AID 1095).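 Note: score merges 667 nm feature fluorescence with signal to noise over triplicate slides.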 As to conditions: 635 nm fluorescence, higher = more signal.
For assay [19], the target named is Neurogenic locus notch homolog protein 3 (Homo sapiens) (UniProt Q9UM47). Briefly: NOTCH3 binders on small-molecule microarray, primary screen, biochemical, 635/667 nm fluorescence (AID 1096). The following applies: NOTCH3 binding, 635 nm fluorescence, higher = more signal.
Assay [20] is described as follows: small-molecule microarray binders of probe aEGFR, primary screen, biochemical, biotinylated probe, 635/667 nm fluorescence (AID 1097).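 Note: probe is a biotinylated anti-EGFR antibody binding compounds printed on slides; score combines fluorescence near 667 nm and signal to noise of each spot.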 The following applies: higher = more signal.

Each structure is given as a SMILES string. Active and inactive are the calls of the source.

Chain of Neurogenic locus notch homolog protein 2 (Homo sapiens) (Q04721 whole entry, looked up, canonical isoform): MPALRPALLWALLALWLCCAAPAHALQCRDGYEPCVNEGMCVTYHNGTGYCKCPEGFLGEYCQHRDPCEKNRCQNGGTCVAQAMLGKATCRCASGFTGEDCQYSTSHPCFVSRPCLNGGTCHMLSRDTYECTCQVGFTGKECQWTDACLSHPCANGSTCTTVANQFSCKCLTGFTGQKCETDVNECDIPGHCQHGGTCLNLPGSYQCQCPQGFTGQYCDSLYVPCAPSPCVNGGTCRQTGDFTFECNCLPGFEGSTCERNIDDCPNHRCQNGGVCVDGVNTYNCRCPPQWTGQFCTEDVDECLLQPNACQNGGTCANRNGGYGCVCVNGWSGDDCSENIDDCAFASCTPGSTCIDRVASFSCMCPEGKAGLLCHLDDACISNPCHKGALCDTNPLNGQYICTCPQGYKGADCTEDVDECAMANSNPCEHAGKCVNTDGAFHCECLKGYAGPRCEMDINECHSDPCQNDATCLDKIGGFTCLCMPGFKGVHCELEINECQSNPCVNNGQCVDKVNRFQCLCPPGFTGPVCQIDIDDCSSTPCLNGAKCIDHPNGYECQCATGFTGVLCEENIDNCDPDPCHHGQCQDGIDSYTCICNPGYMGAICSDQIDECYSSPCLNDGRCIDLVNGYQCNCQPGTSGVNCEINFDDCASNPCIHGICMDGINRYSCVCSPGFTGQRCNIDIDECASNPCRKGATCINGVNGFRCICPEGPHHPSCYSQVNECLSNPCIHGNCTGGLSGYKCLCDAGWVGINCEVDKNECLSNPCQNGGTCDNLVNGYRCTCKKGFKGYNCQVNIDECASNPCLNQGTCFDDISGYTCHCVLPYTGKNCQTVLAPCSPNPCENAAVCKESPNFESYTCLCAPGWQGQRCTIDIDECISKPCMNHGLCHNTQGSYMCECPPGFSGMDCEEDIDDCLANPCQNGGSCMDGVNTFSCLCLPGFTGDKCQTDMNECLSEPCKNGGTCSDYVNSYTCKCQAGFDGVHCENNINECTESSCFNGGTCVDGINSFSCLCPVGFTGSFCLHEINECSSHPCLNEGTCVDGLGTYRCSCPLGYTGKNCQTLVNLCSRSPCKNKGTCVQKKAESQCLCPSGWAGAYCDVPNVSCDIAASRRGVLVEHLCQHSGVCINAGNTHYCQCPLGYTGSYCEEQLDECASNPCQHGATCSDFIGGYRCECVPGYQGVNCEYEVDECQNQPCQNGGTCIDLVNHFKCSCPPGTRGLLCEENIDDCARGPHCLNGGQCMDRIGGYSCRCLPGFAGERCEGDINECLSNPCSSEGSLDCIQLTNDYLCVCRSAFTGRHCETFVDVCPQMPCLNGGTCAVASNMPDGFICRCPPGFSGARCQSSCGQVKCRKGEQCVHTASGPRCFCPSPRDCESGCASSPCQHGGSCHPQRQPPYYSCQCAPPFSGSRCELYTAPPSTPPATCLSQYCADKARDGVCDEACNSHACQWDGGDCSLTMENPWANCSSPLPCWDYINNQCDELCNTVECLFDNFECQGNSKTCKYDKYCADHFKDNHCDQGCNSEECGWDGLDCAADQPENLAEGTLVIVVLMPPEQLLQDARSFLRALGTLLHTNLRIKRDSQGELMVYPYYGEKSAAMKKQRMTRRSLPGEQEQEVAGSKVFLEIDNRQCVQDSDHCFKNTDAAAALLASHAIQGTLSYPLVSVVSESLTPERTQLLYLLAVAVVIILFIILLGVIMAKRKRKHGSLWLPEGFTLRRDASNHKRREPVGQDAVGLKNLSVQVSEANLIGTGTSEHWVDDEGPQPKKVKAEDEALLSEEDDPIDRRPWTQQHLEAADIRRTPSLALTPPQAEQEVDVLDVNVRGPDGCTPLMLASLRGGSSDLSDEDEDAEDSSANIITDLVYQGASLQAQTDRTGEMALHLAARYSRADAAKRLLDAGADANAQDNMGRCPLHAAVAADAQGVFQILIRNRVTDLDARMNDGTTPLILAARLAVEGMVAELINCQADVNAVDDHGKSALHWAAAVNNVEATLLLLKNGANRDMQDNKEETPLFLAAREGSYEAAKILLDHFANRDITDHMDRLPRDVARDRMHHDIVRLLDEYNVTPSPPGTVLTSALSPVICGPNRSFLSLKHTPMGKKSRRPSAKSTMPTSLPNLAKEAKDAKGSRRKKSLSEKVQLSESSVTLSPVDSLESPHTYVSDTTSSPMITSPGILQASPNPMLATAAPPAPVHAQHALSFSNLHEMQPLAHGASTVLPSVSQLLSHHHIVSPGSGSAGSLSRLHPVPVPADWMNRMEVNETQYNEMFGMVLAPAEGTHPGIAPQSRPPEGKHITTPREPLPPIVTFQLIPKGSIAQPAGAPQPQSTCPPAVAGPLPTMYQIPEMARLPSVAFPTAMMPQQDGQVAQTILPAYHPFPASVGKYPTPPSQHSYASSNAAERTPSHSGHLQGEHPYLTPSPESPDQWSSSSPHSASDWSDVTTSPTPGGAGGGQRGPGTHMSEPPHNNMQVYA

Consider `C=CCC(OC(C)=O)[C@@H]1[C@@H](N(Cc2cc3ccccc3o2)C(=O)Cc2ccc(OC)cc2)c2cc(OCCCO)ccc2N1C(=O)c1ccc(-c2ccccc2)cc1` (stereo not given in full), for which the composite z-score in assay [1] was 0.378; in [2] it was 0.459; in [3], -0.0601; in assay [4], -0.204; in assay [5] it was -0.4; in assay [6], -0.294. Also, the composite z-score in assay [7] is -0.529; in assay [9] it was 0.182; in assay [10], 0.251; in [11], -0.427; in assay [15], 0.238; in [17], 0.0689. Moreover, the composite z-score is -0.624 in [18], -1.09 in assay [19] and -0.127 in assay [20]. Also, the z-score in assay [8] was -0.199 (inactive); in [12], 0.0801 (inactive); in assay [13], -0.709 (inactive); in [14], 0.714 (inactive); in assay [16] it was 1.53 (inactive).
In the case of `CN(C)CCCN1C(=O)[C@@]2(Cc3ccccc31)c1ccccc1C(=O)N(Cc1ccccc1)[C@H]2c1ccc(CO)cc1`, the composite z-score was -0.0277 in assay [1]; 0.115 in assay [2]; -0.0861 in assay [3]; -0.492 in [4]; -0.639 in [5]; 0.466 in assay [6]. Besides, the composite z-score in [7] is -0.226; in assay [9], 1.02; in assay [10], -0.0994; in assay [11], 1.12; in assay [15] it was -0.42; in [17], -0.171. The composite z-score was 0.542 in assay [18], 0.204 in assay [19] and -0.184 in assay [20]. Further, the z-score in assay [8] is 0.878 (inactive); in [12] it was -0.0782 (inactive); in assay [13], -1.35 (inactive); in [14], -1.85 (inactive); in assay [16], -1.42 (inactive).
Regarding `Cc1ccc(-c2cccc(=O)o2)cc1`, the composite z-score was 0.139 in [1]; -0.549 in [2]; -0.0973 in [3]; -0.304 in assay [4]; -0.351 in assay [5]; -0.411 in assay [6]. Further, the composite z-score is -0.596 in [7]; 0.121 in assay [9]; -0.353 in assay [10]; -0.0072 in [11]; -0.606 in [15]; -0.183 in assay [17]. The composite z-score in assay [18] was -0.175; in [19], -0.312; in [20], -0.105. For the same compound, the z-score is 5.3 (inactive) in assay [8]; -1.91 (inactive) in [12]; -1.56 (inactive) in [13]; 1 (inactive) in assay [14]; 0.0307 (inactive) in assay [16].
As to `CC1CC/C=C\[C@H]2OC34C=CCN(c5ccc(Cl)cc5)C(=O)[C@H]3N(C(CO)C(C)C)C(=O)[C@]4(C)C2C(=O)O1` (stereo not given in full), the composite z-score was -0.128 in assay [1]; 1.9 in assay [2]; -0.146 in [3]; -0.38 in [4]; -0.594 in [5]; 1 in [6]. The composite z-score in assay [7] is 1.47; in assay [9], -0.637; in assay [10] it was 0.0373; in assay [11], -0.538; in assay [15], 2.25; in assay [17] it was -0.166. The values for the composite z-score in assay [18], in assay [19] and in [20] were -0.643, 0.161 and -0.233, respectively. Besides, the z-score in assay [8] was 0.51 (inactive); in [12], 1.04 (inactive); in [13], -0.775 (inactive); in assay [14] it was -0.439 (inactive); in assay [16], -0.304 (inactive).
For the compound `COCCCNC(=O)[C@@H]1c2ccccc2C(=O)N(Cc2cc(F)cc(C(F)(F)F)c2)[C@H]1c1ccc(CO)cc1`, the composite z-score in [1] is 0.211; in assay [2], -0.303; in assay [3], -0.233; in [4], -0.535; in [5] it was -0.984; in assay [6] it was -0.676. Moreover, the composite z-score in assay [7] was 0.716; in assay [9], -0.395; in assay [10], -0.134; in [11] it was -0.444; in [15], 0.0519; in [17], -0.016. The composite z-score in assay [18] was -0.902; in assay [19] it was -1.26; in [20] it was -0.207. The z-score in [8] was 0.154 (inactive); in assay [12], -0.359 (inactive); in assay [13], -0.555 (inactive); in [14], -0.703 (inactive); in [16], 0.526 (inactive).
